Screening data deposited in PubChem by several laboratories.
Sampled rows, rich in hits. Any-hit rate of the full collection: about 2.9%.
ABCB6 inh MLPCN – ABCB6 transporter inhibitors, primary screen, K562-ABCB6 cells, flow cytometry, MLPCN library. ATP-binding cassette sub-family B member 6 (Homo sapiens), Q9NP58. K562-ABCB6 porphyrin accumulation, 1 h; hits give low values. fluorescence ratio to DMSO, % at 10 µM. 360,000 compounds, 0.19% hits. AID 602162, 2011;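 active = fluorescence ratio to DMSO below 75%, the collection mean minus 3 SD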;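 also: signal is porphyrin accumulated inside mitochondria; 100% equals median channel fluorescence of DMSO control wells; lower ratio means ABCB6 inhibition with less porphyrin fluorescence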
Target sequence (Q9NP58 whole entry, looked up): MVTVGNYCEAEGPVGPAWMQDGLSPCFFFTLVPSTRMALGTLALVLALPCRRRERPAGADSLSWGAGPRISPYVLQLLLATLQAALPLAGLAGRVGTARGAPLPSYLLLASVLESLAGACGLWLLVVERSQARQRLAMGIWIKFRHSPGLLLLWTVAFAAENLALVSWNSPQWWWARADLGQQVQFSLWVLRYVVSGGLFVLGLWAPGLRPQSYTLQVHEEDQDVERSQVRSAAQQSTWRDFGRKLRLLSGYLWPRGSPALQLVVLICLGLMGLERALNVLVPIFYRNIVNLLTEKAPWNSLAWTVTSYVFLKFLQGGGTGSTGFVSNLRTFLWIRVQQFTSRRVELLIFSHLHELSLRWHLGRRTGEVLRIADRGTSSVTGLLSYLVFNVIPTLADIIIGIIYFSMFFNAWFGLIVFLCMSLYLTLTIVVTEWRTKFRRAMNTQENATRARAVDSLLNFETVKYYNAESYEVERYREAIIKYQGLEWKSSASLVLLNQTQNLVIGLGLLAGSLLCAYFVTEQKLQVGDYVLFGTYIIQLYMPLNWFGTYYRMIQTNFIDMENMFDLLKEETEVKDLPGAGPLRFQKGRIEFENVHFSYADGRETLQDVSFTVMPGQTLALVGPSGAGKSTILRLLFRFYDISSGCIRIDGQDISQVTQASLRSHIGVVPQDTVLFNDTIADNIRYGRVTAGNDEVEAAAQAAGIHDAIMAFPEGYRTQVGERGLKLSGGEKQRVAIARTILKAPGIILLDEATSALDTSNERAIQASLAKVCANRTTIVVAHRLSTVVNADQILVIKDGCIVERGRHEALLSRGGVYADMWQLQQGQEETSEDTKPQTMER
MEKK2wt PB1 HTS – modulators of MEK5 binding to wildtype MEKK2, primary screen, biochemical, multiplex bead flow cytometry, Alexa488-MEK5 | Alexa488-MEK5 binding to MEKK2 WT; actives lie on both sides | binding response (% of control), % at 10 µM | 290,000 compounds, 1.1% hits | AID 1531, 2009; in the data active = binding response below about 67% or above about 130%
CRFBP-R2 agonist – agonists of CRF-BP/CRF-R2 complex, primary screen, cell-based, HEK293, calcium dye fluorescence, uHTS; CRF-binding protein / CRF receptor 2 complex (human); 350,000 compounds, 0.46% hits; activation, % at 13.2 µM; calcium dye fluorescence (FLIPR); percent of saturating CRF peptide response;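 active = activation of at least 50%, plus an integration ratio under a set limit after plate pattern correction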;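 also: plate controls were neutral control wells without compound for no effect and CRF at EC100 for full effect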
MEKK2 mut-MEK5 – MEK5 binding signal on mutant MEKK2 PB1, primary screen, biochemical, multiplex bead flow cytometry, Alexa488-MEK5. Alexa488-MEK5 binding to MEKK2 mutant. AID 1530, 2009. 290,000 compounds, 0.35% hits. percent response, % at 10 µM; in the data active = percent response above about 24%, passing the limit was not always enough
CRFR2-BP antag – antagonists of CRF-BP/CRF-R2 complex, primary screen, cell-based, HEK293, calcium dye fluorescence, uHTS; CRF-induced calcium fluorescence; inhibition, % at 11.8 µM; 350,000 compounds, 0.59% hits; AID 588475, 2011;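 active = inhibition of the ligand-induced calcium signal above about 50% at the single tested concentration, limit read from the data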
MEKK3 PB1 HTS – modulators of MEKK3-MEK5 PB1 binding, primary screen, biochemical, wildtype MEKK3, multiplex bead flow cytometry, Alexa488-MEK5. AID 1529, 2009. 290,000 compounds, 1.4% hits. bead-based flow cytometry, Alexa488-MEK5 binding to MEKK3; actives lie on both sides; 0 = blocked by unlabeled MEK5, 100 = vehicle. Mitogen-activated protein kinase kinase kinase 3 (Homo sapiens), Q99759. binding response (% of control), % at 10 µM;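 active = binding response more than 3 SD above or below the average of its plate-row segment, actives on both sides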;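 also: Alexa488 bead fluorescence after subtracting the streptavidin-only scavenger bead signal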
MEKK2wt confirm – modulators of MEK5 binding to wildtype MEKK2, confirmation, biochemical, single concentration, multiplex bead flow cytometry; shares compounds with MEKK3 PB1 HTS; Alexa488-MEK5 binding to MEKK2 WT; actives lie on both sides; binding response (% of control), % at 10 µM; 5,900 compounds, 2.4% hits; in the data active = binding response below about 16% or above about 210%; inactive = in between
MEKK2mut confirm – mutant MEKK2 PB1-MEK5 binding signal retest – biochemical, single concentration, multiplex bead flow cytometry, confirmation; AID 1893, 2009; percent response, % at 10 µM; 5,900 compounds, 2% hits; Alexa488-MEK5 binding to MEKK2 mutant; shares compounds with MEKK3 PB1 HTS; in the data active = percent response mostly above about 71%, no sharp cut-off; inactive = mostly below about 38%;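 also: higher means compound restores mutant binding toward wildtype level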
MEKK3 confirm – MEKK3 wild-type PB1 binding to MEK5, inhibitors, confirmation, biochemical, bead multiplex flow cytometry, single concentration, wildtype; shares compounds with MEKK3 PB1 HTS; Alexa488-MEK5 binding to MEKK3; hits give low values; binding response (% of control), % at 10 µM; 5,900 compounds, 1.8% hits; AID 1894, 2009;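 active = binding response below 72% of control, or above a set upper limit, though filed actives all read lower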;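 also: 100% = DMSO only wells and 0% = binding blocked by excess unlabeled MEK5; lower values mean stronger disruption of MEK5 binding to MEKK3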
* = called active by the depositor; / = no result shown; [ ] = remark or other dose.

SMILES | ABCB6 inh MLPCN | MEKK2wt PB1 HTS | CRFBP-R2 agonist | MEKK2 mut-MEK5 | CRFR2-BP antag | MEKK3 PB1 HTS | MEKK2wt confirm | MEKK2mut confirm | MEKK3 confirm
Cc1ccc(NC(=O)Nc2ccc3c(c2)OCO3)cc1F | 101 | 110 | -1 | 9 | 3 | 101 | / | / | /
Cc1ccc(NC2c3ccccc3C(=O)N2c2cccnc2)cc1 (stereo not given) | 95 | 109 | -1 | 24 | -3 | 127 | / | / | /
O=C(O/C(=C/c1ccccc1)C(F)(F)F)c1ccccc1 | 94 | / | 4 | / | 7 | / | / | / | /
O=C(OCCN1CCOCC1)c1ccc(O)cc1 | 101 | 100 | 0 | -1 | -4 | 104 | / | / | /
CCCCC(=O)NCc1ccc2c(c1)cc(C)n2C | 96 | 86 | 7 | -3 | 2 | 93 | / | / | /
Cc1cccc(NC(=O)c2ccc3c(Cl)c4c(nc3c2)CCCC4)n1 | 98 | 103 | 1 | 2 | -25 | 107 | / | / | /
CN(CCOc1ccc(Cl)cc1)C(=O)CN1C(=O)NC2(CCCC2)C1=O | 103 | / | 2 | / | -11 | / | / | / | /
CCc1sc(-c2c(C#N)c(N)nc3c2CCCCCC3)cc1[N+](=O)[O-] | 83 | 1.0*[inhibitor] | 0 | -39 | -39 | 1.0*[inhibitor] | 99 | -3 | 105
CCN(CC)S(=O)(=O)c1ccc(C(C)NC(=O)C2CCCN2C(=O)c2cccs2)cc1 (stereo not given) | 101 | / | 0 | / | 5 | / | / | / | /
CCC(C)Nc1nc2c(C)cccn2c(=O)c1C=Nc1ccc(OC)cc1 (stereo not given) | 95 | 107 | 1 | 6 | -3 | 109 | / | / | /
CC(=O)Nc1ccc(C2=CC(=O)CC(C)(C)C2)cc1 | 97 | / | 6 | / | 4 | / | / | / | /
Cc1ccc2nc(-c3ccc(NC(=O)CN4CCN(c5ccccn5)CC4)cc3)sc2c1 | 100 | 121 | 2 | 27 | 11 | 130* | 96 | -2 | 103
CC(=O)c1ccc(NC(=O)C(C)n2c3ccccc3c3nc(=O)cc(C)n32)cc1 (stereo not given) | 114 | 52 | -2 | -17 | 13 | 44*[inhibitor] | 103 | -3 | 103
C=CCSC1=C(C#N)C(c2ccccc2OCC)CC(=O)N1 (stereo not given) | 105 | -8.0*[inhibitor] | 0 | -22 | -12 | 0.0*[inhibitor] | 111 | 7 | 105
Cc1coc2c1c(C)cc1oc(=O)c(CC(=O)N[C@@H](C)C(=O)O)c(C)c12 | 94 | 96 | 3 | -2 | -17 | 93 | / | / | /
CCOC(=O)n1c(O)c(N=NC(N)=S)c2cc(C)ccc21 | 99 | 69 | -1 | -20 | -7 | 68*[inhibitor] | 104 | 2 | 103
COc1ccc(NS(=O)(=O)c2cccc(C(=O)NC3CCN(Cc4ccccc4)CC3)c2)cc1 | 97 | 110 | 0 | -4 | -4 | 77*[inhibitor] | 120 | 7 | 105
COc1ccc(NC(=O)c2cc(-c3ccccc3O)n[nH]2)cc1Cl | 95 | 103 | 4 | 3 | -4 | 104 | / | / | /
CCn1ccnc1CN(C)Cc1cn(-c2ccc(C)cc2)nc1-c1cccc(C)c1 | 101 | 138* | 4 | -3 | -12 | 107 | 124 | 11 | 103
Nc1ccc(CN2CCCCCC2)cc1 | 94 | 136* | -1 | 13 | 2 | 116 | 41 | -20 | 81
CC1CCCCC1NC(=O)C1CCN(S(=O)(=O)c2cccc3nonc23)CC1 (stereo not given) | 95 | 87 | 1 | -4 | -3 | 91 | / | / | /
O=C(COc1ccccc1[N+](=O)[O-])N/N=C/c1ccncc1 | 101 | 88 | 0 | -12 | 28 | 94 | / | / | /
O=C(O)C1=C[C@H](c2csc3ccccc23)C[C@H](OCc2ccc(CO)cc2)O1 | 92 | 104 | -1 | -3 | -3 | 66*[inhibitor] | 95 | -4 | 98
CC(=O)c1cccc(-c2ccnc3c2CC(C(=O)Nc2ccccc2)O3)c1 (stereo not given) | 95 | / | / | / | / | / | / | / | /
CN(C(=O)COC(=O)CSc1ccc(C(N)=O)cc1[N+](=O)[O-])C1CCS(=O)(=O)C1 (stereo not given) | 100 | / | 0 | / | 17 | / | / | / | /
SMILES | ABCB6 inh MLPCN | MEKK2wt PB1 HTS | CRFBP-R2 agonist | MEKK2 mut-MEK5 | CRFR2-BP antag | MEKK3 PB1 HTS | MEKK2wt confirm | MEKK2mut confirm | MEKK3 confirm
Cc1ccc(/C=C2/NC(=O)N(c3ccccc3)C2=O)o1 | 107 | 96 | 1 | 3 | -5 | 99 | / | / | /
COc1ccccc1N1CCN(C(=O)c2ccc3[nH]c4c(c3c2)CCCC4)CC1 | 93 | 107 | -1 | 1 | -14 | 145* | 97 | 0 | 106
CC(C)Cc1ccc(CN2CCCC(NC(=O)CSc3nncn3C)C2)cc1 (stereo not given) | 98 | 111 | / | 5 | / | 101 | / | / | /
CC1(C)Cc2c(c(-c3ccco3)nc3sc4c(NCC5CCCO5)ncnc4c23)CO1 (stereo not given) | 100 | 102 | 1 | 0 | 7 | 143* | 104 | 8 | 102
CCN(CC)C(=O)c1cc(C(C)(C)C)c(O)c(C(C)(C)C)c1 | 93 | 105 | 4 | 0 | -7 | 128* | 108 | 8 | 105
Cc1cc2ccccc2n1CCNC(=O)COc1ccccc1 | 107 | 33*[inhibitor] | 1 | -27 | -1 | 58*[inhibitor] | 65 | -16 | 88
CN1Cc2sc(N)c(C#N)c2CC1(C)C | 102 | 52*[inhibitor] | 20 | -14 | -5 | 88 | 94 | 4 | 88
O=C(COC(=O)CNC(=O)c1ccccc1Cl)Nc1ccccc1Cl | 98 | / | -3 | / | 28 | / | / | / | /
CN(C)CC(C)(C)CNC(=S)NCc1ccc2c(c1)OCO2 | 76 | 104 | 3 | 3 | 27 | 128* | 99 | 3 | 106
Clc1ccc(SCc2csc(N3CCOCC3)n2)cc1 | 96 | 75 | -2 | -32 | -2 | 74*[inhibitor] | 95 | -4 | 97
